# Data: PubChem BioAssay (Tox21)
# Results filed as inconclusive are left out. A number with no mark means an inactive call. Calls come from the whole dose curve; as a rule, active = well fitted cell-killing curve with a large enough effect in the repeat runs; inconclusive = weak or mixed curves; inactive = flat fitted curve, though single readings scatter.
# Test: qHTS RealTime-Glo MT Cell Viability Assay in HepG2 cells - 16 hour (AID 1224885); note: nearly all actives have a fitted effect of over 50% in size
# Conditions: RealTime-Glo luminescence; series mostly up to 76.8 µM; activity change, negative = cytotoxic: at the top concentration
# Text: U.S. Tox21 Program National Center for Advancing Translational Sciences [NCATS] NIH Chemical Genomics Center [NCGC] U.S. Environmental Protection Agency [EPA] National Institutes of Environmental Health Sciences [NIEHS] National Toxicology Program [NTP] U.S. Food and Drug Administration [FDA] Tox21 Assay Overview: Measure of cell viability is critical in the cell-base assay. Analysis of cell viability is necessary for the characterization of cell responses to cytotoxic drugs and environmental stress. A RealTime-Glo MT Cell Viability Assay to monitor cell viability in real time of continues cell culture during 40 hours of compound treatment was used to screen Tox21 10K library compounds in HepG2 cells. The RealTime-Glo MT Cell Viability Assay is a nonlytic, homogeneous, bioluminescent method to measure cell viability in real time using a simple, plate-based method. The assay involves adding NanoLuc luciferase and a cell-permeant prosubstrate to cells in culture. Viable cells reduce the proprietary prosubstrate to generate a substrate for NanoLuc luciferase. This substrate diffuses from cells into the surrounding culture medium, where it is rapidly used by the NanoLuc Enzyme to produce a luminescent signal. The signal correlates with the number of viable cells, making the assay well suited for cytotoxicity studies.
# Tox21 Assay Protocol Summary: The mixture of HepG2 cell suspension and reagents were dispensed at 600cells/6 ul/well in 1536-well tissue culture treated black solid bottom plates using a Multidrop dispenser. After the assay plates were incubated at a 37 C/5% CO2 incubator for 5 hours, 23 nL of compounds dissolved in DMSO, positive and negative controls was transferred to the assay plate by a pintool work station. The plates were incubated at 37 C for 40 hours. The luminescence intensity were measured at 0h, 8h, 16h, 24h, 32h and 40h time points using ViewLux plate reader during compound treatment.
# % is set by controls: 0 for no effect and ±100 for the full control effect.
row,SMILES,"activity change, negative = cytotoxic"
1,C/C(=C(\CCO)SS/C(CCO)=C(\C)N(C=O)Cc1cnc(C)nc1N)N(C=O)Cc1cnc(C)nc1N,1.54% [at 35.3 µM]
2,CC(=O)Nc1ccn(C2COC(COC(=O)c3ccccc3)O2)c(=O)n1 (stereo not given),0.217% [at 35.3 µM]
3,COC(=O)Cc1cccc2ccccc12,0.392%
4,Cc1ccc(S(=O)(=O)NC(=O)NC2CCCC2)cc1,5.75% [at 35.3 µM]
5,CCc1cnc(C(=O)O)c(C(=O)O)c1,3.74%
6,CCCCOC(=O)CC#N,-1.04%
7,COc1ccc(C(=O)Nc2ccccc2)cc1[N+](=O)[O-],-9.89%
8,CCC[Si](OC)(OC)OC,1.71%
9,Cc1c(-c2cccnc2)c2ccccc2n1CCCCC(=O)O,1.92%
10,CC(CC(C#N)(c1ccccc1)C(C)C)N(C)C (stereo not given),2.36% [at 35.3 µM]
11,Cc1c(Cl)cccc1[N+](=O)[O-],3.95%
12,Cc1ccc2ccccc2c1[N+](=O)[O-],-2.09%
13,COc1ccc(/C=C/S(=O)(=O)NC(=O)c2ccc(C)cc2Cl)cc1,4.85%
14,Cc1nc2sccn2c(=O)c1CCN1CCC(=C(c2ccc(F)cc2)c2ccc(F)cc2)CC1,-18.1% [at 35.3 µM]
15,Clc1ccccc1-c1nc(-c2ccncc2)no1,-1.74% [at 35.3 µM]
16,COC(=O)/C=C/C(C)=C\C=C\C(C)=C\C=C\C=C(C)\C=C\C=C(C)\C=C\C(=O)O,-10.6%
17,C[C@@H](O)[C@H]1C(=O)N2C(C(=O)O)=C(S[C@@H]3CN[C@H](CNS(N)(=O)=O)C3)[C@H](C)[C@H]12,-9.52% [at 35.3 µM]
18,NC(=O)c1cc[n+](CC2=C(C(=O)[O-])N3C(=O)[C@@H](NC(=O)Cc4cccs4)[C@H]3SC2)cc1,8.09% [at 35.3 µM]
19,O=C(O)c1ccc2c(c1)nc(C(=O)NC1CCN(C3CC3)CC1)n2Cc1cc(-c2ccc(Cl)s2)on1,-5.36% [at 15.8 µM]
20,CC(O)C(C)O (stereo not given),1.53%

row,SMILES,"activity change, negative = cytotoxic"
1,CCCCCCCCNC,0.722%
2,O=C1CCCN1CCO,-0.685%
3,O=C(OCCCCCOC(=O)c1ccccc1)c1ccccc1,-10.2%
4,Clc1cc(Cl)c2c(c1)N=C1CCCCCN1C2,-5.29% [at 35.3 µM]
5,OCCCO,0.857%
6,CCCCCCCCCC(C)C=O (stereo not given),0.514%
7,Nc1ccc(C(=O)Oc2ccccc2)c(O)c1,-2.89% [at 35.3 µM]
8,CCCCC(CC)COCCC#N (stereo not given),-0.845%
9,CCCc1nc(C)c2c(=O)[nH]c(-c3cc(S(=O)(=O)N4CCN(CC)CC4)ccc3OCC)nn12,-9.79% [at 35.3 µM]
10,NC(=O)c1ccccc1C(N)=O,-3.88%
11,N#CCCCC(C#N)CCC#N (stereo not given),-1.96%
12,O=C(Cl)c1cc(Cl)cc(Cl)c1,-1.56%
13,CC(C(=O)O)c1ccc(/C=C2\CCCCC2=O)cc1 (stereo not given),6.58% [at 35.3 µM]
14,Cc1nc(C)c(C)nc1C,1.41%
15,O=S(=O)(O)c1cc(Cl)c(Cl)cc1Cl,1.26%
16,O=C(O)c1cc(C(=O)O)c(C(=O)O)cc1C(=O)O,1.53%
17,C/C=C1\[C@H]2C=C(C)C[C@]1(N)c1ccc(=O)[nH]c1C2,0.119% [at 35.3 µM]
18,CC/C=C\CCO,0.633%
19,Nc1ccccc1Nc1ccccc1,0.373%
20,CC1=CC(=C(c2ccc(N)cc2)c2ccc(N)cc2)C=CC1=N,0.128% [at 6.97 µM]
